Source: PubChem
SIRT5 inh: inhibitors of human sirtuin-5 desuccinylase; AID 652115; actives 1.1% (n = 330,000); Purified SirT5, succinyl-peptide AMC, trypsin-coupled fluorescence; inhibition, % at 15 µM; Q9NXA8; in the data active means inhibition above about 15%; inconclusive means no clear call, values can overlap the other calls
ERp5 inh: blocks human ERp5 reductase activity on insulin; Q15084; ERp5 insulin aggregation, absorbance 650 nm, 90 min; inhibition, % at 9.99 µM; actives 0.05% (n = 350,000); AID 651711;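 active means mean replicate inhibition above about 25%, with every replicate also reaching it, limit read from the data, passing the limit was not always enough; inconclusive means only one of those two criteria met; inactive means neither criterion met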
PDI inh: blocks human protein disulfide isomerase activity; P07237; PDI insulin aggregation turbidity, A650, 90 min; inhibition, % at 10 µM; actives 0.052% (n = 350,000);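 active means mean inhibition across replicates of 30% or more, whatever share of single replicates reach that level; inconclusive means mean inhibition below 30% while every single replicate reaches 30%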
Target sequence (P07237 whole entry, looked up): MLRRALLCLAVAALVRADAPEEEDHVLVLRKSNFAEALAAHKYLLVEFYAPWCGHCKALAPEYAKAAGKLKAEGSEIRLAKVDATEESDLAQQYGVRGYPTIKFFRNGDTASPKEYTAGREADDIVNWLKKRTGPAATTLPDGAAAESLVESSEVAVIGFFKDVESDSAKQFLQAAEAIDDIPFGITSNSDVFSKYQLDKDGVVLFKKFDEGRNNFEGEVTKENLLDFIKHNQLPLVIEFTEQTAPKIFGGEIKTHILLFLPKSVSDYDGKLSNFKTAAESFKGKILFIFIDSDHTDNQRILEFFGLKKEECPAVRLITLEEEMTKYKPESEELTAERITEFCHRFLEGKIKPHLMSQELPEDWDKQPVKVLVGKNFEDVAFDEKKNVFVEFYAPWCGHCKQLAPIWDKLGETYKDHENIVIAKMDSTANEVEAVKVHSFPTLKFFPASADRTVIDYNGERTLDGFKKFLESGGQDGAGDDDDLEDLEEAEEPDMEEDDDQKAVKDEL
Rtt109 HAT inh: C. albicans Rtt109 histone acetyltransferase inhibition. Q5AAJ8. purified Rtt109/Vps75, ThioGlo CoA-SH fluorescence, 4 h. inhibition, % at 34.9 µM. actives 0.16% (n = 330,000). AID 540336;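 active means inhibition of at least 50% in every replicate; inconclusive means best replicate reaches 50% inhibition but some replicates fall short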
DENV2 CPE: inhibitors of DENV2 cytopathic effect; DENV2-infected cells, cytopathic effect rescue, plate reader; CPE inhibition, % at 9.99 µM; actives 1.7% (n = 350,000); AID 651640; in the data active means CPE inhibition above about 20%, passing the limit was not always enough; inconclusive means no clear call, values can overlap the other calls; tested in BHK-21 cells;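 further: 0% = median of neutral control wells and 100% = median of positive control wells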
The depositor's hits bear a star. Sampled rows, rich in hits. Any-hit rate of the full collection: about 2.3%.

What do the screens show for `O=C(c1cccc(F)c1)N1CCCCN2[C@H](CO)[C@H](c3ccc(-c4ccccc4)cc3)[C@H]2C1`?
SIRT5 inh: -2; ERp5 inh: 10; DENV2 CPE: 41*

How did O=C(COc1ccccc1)NCC(=O)N/N=C/c1ccc(Br)cc1 do in these assays?
SIRT5 inh: 0; ERp5 inh: 0; PDI inh: -4; Rtt109 HAT inh: -1; DENV2 CPE: 70*

What do the screens show for `C/C=C/c1ccc([C@@H]2[C@H](CO)N(C(C)=O)C23CN(C(=O)NC2CCCC2)C3)cc1`?
SIRT5 inh: -1; ERp5 inh: 0; DENV2 CPE: -10

How did COc1ccc(NC(=O)[C@H](C)NC(N)=O)cc1S(=O)(=O)Nc1cc(C)ccc1Br do in these assays?
SIRT5 inh: 16*; ERp5 inh: -9; PDI inh: 2; Rtt109 HAT inh: -3; DENV2 CPE: 2

What do the screens show for `COc1ccccc1NC(=O)N[C@H]1CC[C@H](CCNS(=O)(=O)c2ccc(C)cc2)O[C@H]1CO`?
SIRT5 inh: 0; ERp5 inh: 1; DENV2 CPE: 22*

Results for O=C(NCC1CCCO1)C1CCN(C2CCN(Cc3ccco3)CC2)CC1 (stereo not given) ?
SIRT5 inh: 0; ERp5 inh: 1; PDI inh: -16

Results for C[C@@H]1CN([C@@H](C)CO)C(=O)c2cc(NC(=O)CCCCCC(=O)Nc3ccccc3N)ccc2O[C@H]1CN(C)Cc1ccccc1 ?
SIRT5 inh: 21*; ERp5 inh: 0; DENV2 CPE: 15

What do the screens show for `COCC(=O)N1CCCCN2[C@H](CO)[C@@H](c3ccc(C#Cc4cccnc4)cc3)[C@@H]2C1`?
SIRT5 inh: -2; ERp5 inh: -2; DENV2 CPE: -3

How did OC[C@@H]1[C@@H](c2ccc(-c3ccc(F)cc3)cc2)[C@H]2CN(Cc3cccnc3)CCCCN12 do in these assays?
SIRT5 inh: -1; ERp5 inh: -3; DENV2 CPE: -14

What do the screens show for `C[C@@H]1CCCCO[C@@H](CN(C)S(=O)(=O)c2ccc(F)cc2)[C@@H](C)CN([C@@H](C)CO)C(=O)c2cc(NC(=O)CCCN(C)C)ccc2O1`?
SIRT5 inh: -2; ERp5 inh: -3; DENV2 CPE: -4

What do the screens show for `C[C@H](CO)N1C[C@H](C)[C@H](CN(C)CC2CC2)Oc2ccc(NS(=O)(=O)c3ccc(Cl)cc3)cc2C1=O`?
SIRT5 inh: -3; ERp5 inh: -2; DENV2 CPE: -11

Results for C/C(=N\NC(N)=O)c1ccc(-n2ccnc2)cc1 ?
SIRT5 inh: 22*; ERp5 inh: 17; PDI inh: 5; Rtt109 HAT inh: -1; DENV2 CPE: -1

What do the screens show for `C[C@@H]1CCCCO[C@H](CN(C)C(=O)CCCN(C)C)[C@@H](C)CN([C@H](C)CO)C(=O)c2cc(NC(=O)Nc3ccc(F)cc3)ccc2O1`?
SIRT5 inh: 3; ERp5 inh: -3; DENV2 CPE: 37*

Results for COC(=O)c1c(N)[nH]c(C(=O)c2ccccc2)c1-c1ccc(Br)cc1 ?
SIRT5 inh: -4; ERp5 inh: -7; DENV2 CPE: -3

What do the screens show for `Cc1ccccc1-c1csc(C(C)(O)c2ccccc2)n1` (stereo not given)?
SIRT5 inh: 0; ERp5 inh: 2; PDI inh: 12; DENV2 CPE: 31*

Results for O=[N+]([O-])c1ccccc1Oc1ccc(C(F)(F)F)cn1 ?
SIRT5 inh: -4; ERp5 inh: 1; PDI inh: -5; Rtt109 HAT inh: -13; DENV2 CPE: -9

What do the screens show for `CC(C)NC(=O)Nc1ccc2c(c1)C(=O)N([C@@H](C)CO)C[C@H](C)[C@@H](CN(C)C(=O)Nc1ccc3c(c1)OCO3)O2`?
SIRT5 inh: -3; ERp5 inh: -12; DENV2 CPE: 21*

How did CO[C@@H]1CN(C)C(=O)c2ccc(NS(=O)(=O)c3ccccc3)cc2OC[C@H](C)N(Cc2cccnc2)C[C@@H]1C do in these assays?
SIRT5 inh: 8; ERp5 inh: -2; DENV2 CPE: -8

How did Cc1sc2ncnc(N3CCC(C(=O)Nc4ccc(Cl)c(Cl)c4)CC3)c2c1C do in these assays?
SIRT5 inh: -2; ERp5 inh: 4; PDI inh: 1; Rtt109 HAT inh: -2; DENV2 CPE: -10

How did CN1c2ccc(-c3ccc(F)cc3)cc2[C@@H]2[C@@H](CCN2C(=O)c2ccncc2)[C@H]1CO do in these assays?
SIRT5 inh: -4; ERp5 inh: 0; DENV2 CPE: -5

What do the screens show for `CC(C)NC(=O)N(C)C[C@@H]1Oc2c(cccc2N(C)C)C(=O)N([C@H](C)CO)C[C@H]1C`?
SIRT5 inh: 0; ERp5 inh: -1; DENV2 CPE: 27*

What do the screens show for `CNC(=O)C[C@@H]1CC[C@@H]2[C@H](COc3ccc(NC(=O)c4ccc(F)c(F)c4)cc3C(=O)N2C)O1`?
SIRT5 inh: 0; ERp5 inh: 0; DENV2 CPE: 97*

What do the screens show for `COc1ccccc1NC(=O)N[C@H]1CC[C@@H](CCNS(=O)(=O)c2ccc(Cl)cc2)O[C@H]1CO`?
SIRT5 inh: 2; ERp5 inh: 5; DENV2 CPE: 20*

How did COc1ccc(S(=O)(=O)N(C)C[C@@H]2OCCCC[C@H](C)Oc3ccc(NC(=O)Nc4ccc(F)cc4)cc3C(=O)N([C@@H](C)CO)C[C@H]2C)cc1 do in these assays?
SIRT5 inh: 13; ERp5 inh: 1; DENV2 CPE: -2

Results for CS(=O)(=O)NCc1ccc(C(=O)NCCOc2ccccc2)cc1 ?
SIRT5 inh: -6; ERp5 inh: 3; PDI inh: -2; Rtt109 HAT inh: 10; DENV2 CPE: 31*

Results for CCCN(C)C[C@@H]1Oc2cc(-c3ccccc3OC)ccc2S(=O)(=O)N([C@H](C)CO)C[C@@H]1C ?
SIRT5 inh: 32*; ERp5 inh: -5; DENV2 CPE: 5

How did O=C(NCCCCNC(=O)c1cccnc1Cl)c1cccnc1Cl do in these assays?
SIRT5 inh: 1; ERp5 inh: -3; PDI inh: 2; Rtt109 HAT inh: 0; DENV2 CPE: 69*

What do the screens show for `CCNC(=O)C[C@H]1CC[C@H]2[C@H](COc3ccc(NC(=O)Nc4cccc(F)c4)cc3C(=O)N2C)O1`?
SIRT5 inh: -3; ERp5 inh: 11; DENV2 CPE: -2

What do the screens show for `C[C@@H]1CCCCO[C@@H](CN(C)S(=O)(=O)c2ccc(F)cc2)[C@H](C)CN([C@@H](C)CO)C(=O)c2cc(NC(=O)CCCN(C)C)ccc2O1`?
SIRT5 inh: -3; ERp5 inh: 0; DENV2 CPE: 21*

Results for CC(C)(C)OC(=O)N1CCC[C@H]1c1nnc(SCc2cccc(Cl)c2)o1 ?
SIRT5 inh: 23*; ERp5 inh: -2; PDI inh: -2; Rtt109 HAT inh: -10; DENV2 CPE: -2

How did C[C@@H]1CN([C@@H](C)CO)C(=O)c2cc(-c3ccncc3)cnc2O[C@@H]1CN(C)C(=O)c1ccncc1 do in these assays?
SIRT5 inh: -1; ERp5 inh: 6; DENV2 CPE: -1
